Measured values taken from PubChem BioAssay AID1159580 (chemical genetic matrix, 2015).
Where “and” joins values, the source holds several entries; their conditions need not be identical. Equal entries are not always repeated. About 2,000 (36%) of roughly 5,500 compounds were called active. Another 18% or so got no clear call; they are omitted. No stated cut-off is given here; in the data, active means normalized growth mostly below about 0.91 (no sharp cut-off); inconclusive means no clear call, values can overlap the other calls; inactive means mostly above about 0.92. The list shows a part of the results.

Assay: chemical genetic growth profiling, strain panel (AID 1159580);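 further: tested at 20 µM; growth read once vehicle control cultures reached saturation at 30 °C; 1 = growth at the plate median or of vehicle wells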
Details: S. cerevisiae deletion strains, growth OD

Measured: normalized growth

O=C(Cn1ccnc1[N+](=O)[O-])NCCO
inactive: locus YAL013W, strain DEP1, stronger effect = lower value 0.996 | locus YAL021C, strain ccr4, stronger effect = lower value 1.02 | locus YAL026C, strain drs2, stronger effect = lower value 1.02 | locus YAL030W, strain snc1, stronger effect = lower value 1.01 | locus YBL061C, strain skt5, stronger effect = lower value 1.03 | locus YBR009C, strain hhf1, stronger effect = lower value 1.02 | locus YBR021W, strain FUR4, stronger effect = lower value 1.03 | locus YBR023C, strain chs3, stronger effect = lower value 1.02 | locus YBR171W, strain sec66, stronger effect = lower value 1.04 | locus YBR229C, strain ROT2, stronger effect = lower value 1.01 | locus YBR231C, strain swc5, stronger effect = lower value 1 | locus YBR279W, strain paf1, stronger effect = lower value 1 | locus YCL011C, strain gbp2, stronger effect = lower value 1.01 | locus YCL016C, strain dcc1, stronger effect = lower value 1.02 | locus YCL029C, strain bik1, stronger effect = lower value 1.02 | locus YCL061C, strain MRC1, stronger effect = lower value 1.01 | locus YCL069W, strain vba3, stronger effect = lower value 1.01 | locus YCR088W, strain abp1, stronger effect = lower value 1.01 | locus YDL005C, strain med2, stronger effect = lower value 1.02 | locus YDL035C, strain GPR1, stronger effect = lower value 1.02 | locus YDL040C, strain nat1, stronger effect = lower value 1.01 | locus YDL074C, strain BRE1, stronger effect = lower value 0.99 | locus YDL101C, strain DUN1, stronger effect = lower value 1 | locus YDL134C, strain PPH21, stronger effect = lower value 0.996 | locus YDL185W, strain tfp1, stronger effect = lower value 0.999 | locus YDL192W, strain arf1, stronger effect = lower value 1.01 | locus YDR001C, strain nth1, stronger effect = lower value 1.01 | locus YDR069C, strain doa4, stronger effect = lower value 1.02 | locus YDR101C, strain arx1, stronger effect = lower value 1.01 | locus YDR137W, strain rgp1, stronger effect = lower value 1.05 | locus YDR150W, strain NUM1, stronger effect = lower value 0.998 | locus YDR159W, strain sac3, stronger effect = lower value 1.02 | locus YDR162C, strain NBP2, stronger effect = lower value 0.985 | locus YDR195W, strain ref2 1.02 | locus YDR297W, strain sur2, stronger effect = lower value 1.01 | locus YDR318W, strain mcm21, stronger effect = lower value 1.03 | locus YDR334W, strain swr1, stronger effect = lower value 1.01 | locus YDR335W, strain msn5, stronger effect = lower value 1.01 | locus YDR388W, stronger effect = lower value 1.01 | locus YDR392W, strain spt3, stronger effect = lower value 1.03 | locus YDR502C, strain sam2, stronger effect = lower value 0.988 | locus YEL003W, strain gim4, stronger effect = lower value 1 | locus YEL037C, strain rad23, stronger effect = lower value 1.02 | locus YEL061C, strain CIN8 (second series), stronger effect = lower value 1.01 | locus YEL061C, strain CIN8, stronger effect = lower value 1 | locus YER015W, strain faa2, stronger effect = lower value 1 | locus YER016W, strain bim1, stronger effect = lower value 1.01 | locus YER110C, stronger effect = lower value 1 | locus YER111C, strain swi4, stronger effect = lower value 1.02 | locus YER155C, strain BEM2 (second series), stronger effect = lower value 1.01 | locus YER155C, strain BEM2, stronger effect = lower value 1 | locus YER167W, strain BCK2, stronger effect = lower value 1.03 | locus YFR010W, strain ubp6, stronger effect = lower value 1.02 | locus YGL078C, strain dbp3, stronger effect = lower value 0.983 | locus YGL086W, strain mad1, stronger effect = lower value 1.03 | locus YGL167C, strain pmr1, stronger effect = lower value 1.02 | locus YGL173C, strain kem1, stronger effect = lower value 1.01 | locus YGL227W, strain vid30, stronger effect = lower value 1.01 | locus YGL240W, strain doc1, stronger effect = lower value 1.02 | locus YGL248W, strain PDE1, stronger effect = lower value 0.999 | locus YGL253W, strain hxk2, stronger effect = lower value 0.982 | locus YGR078C, strain PAC10, stronger effect = lower value 0.995 | locus YGR135W, strain pre9, stronger effect = lower value 0.988 | locus YGR229C, strain SMI1, stronger effect = lower value 0.999 | locus YGR252W, strain gcn5, stronger effect = lower value 1.09 | locus YHR013C, strain ard1, stronger effect = lower value 1.04 | locus YHR027C, strain rpn1, stronger effect = lower value 1.01 | locus YHR030C, strain SLT2, stronger effect = lower value 1.01 and 0.984 | locus YHR079C, strain IRE1 (second series), stronger effect = lower value 1.01 | locus YHR079C, strain IRE1, stronger effect = lower value 0.998 | locus YHR094C, strain hxt1, stronger effect = lower value 1.01 | locus YHR129C, strain ARP1, stronger effect = lower value 1.01 | locus YHR142W, strain chs7, stronger effect = lower value 1.02 | locus YHR200W, strain rpn10, stronger effect = lower value 1.01 | locus YIL066C, strain RNR3, stronger effect = lower value 1.01 | locus YIL073C, strain SPO22, stronger effect = lower value 1.04 | locus YIL125W, strain kgd1, stronger effect = lower value 0.997 | locus YIR030C, strain dcg1, stronger effect = lower value 1.01 | locus YJL092W, strain hpr5, stronger effect = lower value 1.02 | locus YJL095W, strain BCK1 (second series), stronger effect = lower value 1.01 | locus YJL095W, strain BCK1, stronger effect = lower value 1.01 and 0.995 | locus YJL115W, strain asf1, stronger effect = lower value 1.01 | locus YJL129C, strain trk1, stronger effect = lower value 1.02 | locus YJL134W, strain LCB3, stronger effect = lower value 1.01 | locus YJL154C, strain vps35, stronger effect = lower value 1.02 | locus YJL166W, strain qcr8, stronger effect = lower value 1.01 | locus YJL168C, strain set2, stronger effect = lower value 1.01 | locus YJL187C, strain SWE1 (second series), stronger effect = lower value 0.999 | locus YJL187C, strain SWE1, stronger effect = lower value 1.01 | locus YJR043C, strain POL32, stronger effect = lower value 1.04 | locus YJR066W, strain TOR1, stronger effect = lower value 0.972
